Inconclusive results are not listed. Calls of active or inactive are those of the source. Unless noted, calls follow the shape of the full dose curve.
What was measured:
[1] = Nuclear factor erythroid 2-related factor 2/antioxidant responsive element (Nrf2/ARE) small molecule agonists: qHTS cell viability counter screen in human keratinocytes (AID 1919968; active = well fitted curve in the direction sought with a large enough effect in the repeat runs; an effect the other way counts as inactive or inconclusive; also: nearly all actives have a fitted effect of over 55% in size; also: potency is read from the fitted curve at half-maximal effect)
Procedure, shortened: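 HaCaT ARE reporter line, 1,500 cells/well; 5 h settle, 37 C/5% CO2; cpd in DMSO pinned; 23 h exposure; CellTiter-Fluor, 1 h; fluorescence.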

[2] = Nuclear factor erythroid 2-related factor 2/antioxidant responsive element (Nrf2/ARE) small molecule agonists: luciferase reporter gene qHTS assay in human keratinocytes (AID 1919969); also: nearly all actives have a fitted effect of over 35% in size; also: potency is read from the fitted curve at half-maximal effect
[3] = target: Gonadotropin-releasing hormone receptor (Homo sapiens) (UniProt P30968); experiment: Human gonadotropin-releasing hormone receptor (GnRHR) small molecule agonists, calcium flux assay in GnRHR-HEK293 cells (AID 1920063); also: nearly all actives have a fitted effect of over 35% in size; also: potency is read from the fitted curve at half-maximal effect
Gonadotropin-releasing hormone receptor (Homo sapiens), sequence (P30968 whole entry, looked up): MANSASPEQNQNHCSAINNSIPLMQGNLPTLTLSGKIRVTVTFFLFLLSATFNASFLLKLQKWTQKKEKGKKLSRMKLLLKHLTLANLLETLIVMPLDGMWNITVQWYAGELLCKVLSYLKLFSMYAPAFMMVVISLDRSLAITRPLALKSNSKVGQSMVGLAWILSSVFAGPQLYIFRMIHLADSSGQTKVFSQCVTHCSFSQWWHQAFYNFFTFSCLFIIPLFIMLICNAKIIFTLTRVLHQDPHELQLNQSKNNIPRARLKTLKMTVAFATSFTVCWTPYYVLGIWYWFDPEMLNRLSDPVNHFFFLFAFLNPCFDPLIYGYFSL
Procedure, shortened: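 GnRHR-HEK293, 1500 cells/well, 18 h 37 C/5% CO2; Ca dye 1 h 37 C; cpd pinned (DMSO), agonist mode; kinetic FL 480/540, 3 min, 1 s reads; 15 conc, n=3.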

[4] = target: KiSS-1 receptor (Homo sapiens) (UniProt Q969F8); experiment: Human kisspeptin (KISS1R) small molecule agonists, calcium flux assay in KISS1R-HEK293 cells (AID 1920064; active = well fitted curve in the direction sought with a large enough effect in the repeat runs; an effect the other way counts as inactive or inconclusive)
KiSS-1 receptor (Homo sapiens), sequence (Q969F8 whole entry, looked up): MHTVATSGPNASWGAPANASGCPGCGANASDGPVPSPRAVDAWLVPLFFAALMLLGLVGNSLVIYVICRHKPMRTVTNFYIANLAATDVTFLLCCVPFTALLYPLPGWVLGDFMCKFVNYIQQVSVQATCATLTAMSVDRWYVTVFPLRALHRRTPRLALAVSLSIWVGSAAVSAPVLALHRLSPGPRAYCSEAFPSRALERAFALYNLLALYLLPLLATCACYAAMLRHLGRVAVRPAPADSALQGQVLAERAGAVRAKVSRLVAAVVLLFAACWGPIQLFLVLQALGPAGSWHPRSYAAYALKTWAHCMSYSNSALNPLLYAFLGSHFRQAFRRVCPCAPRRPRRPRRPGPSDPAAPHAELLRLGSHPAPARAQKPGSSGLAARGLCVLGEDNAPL
Procedure, shortened: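 Stable human KISS1R HEK293 line; 18 h plating, 37 C/5% CO2; calcium dye 1 h 37 C; compound pin transfer; kinetic fluorescence Ex/Em 480/540, 3 min.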

[5] = G protein-coupled receptor (GPCR) small molecule agonists, calcium flux assay: HEK293 wild type cell line counter screen (AID 1920065)
Procedure, shortened: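 Kinetic fluorescence at Ex/Em 480/540, recorded every second over 3 min, served as the read-out after compound addition. Each compound was tested at 15 concentrations in triplicate on cells pre-loaded with calcium dye for 1 h.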

[6] = p53 small molecule agonists, cell-based qHTS assay with human liver microsomes (AID 1963577);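 also: p53 response element beta-lactamase reporter cells with liver microsomes plus NADPH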
Procedure, shortened: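 In this qHTS, p53 response-element beta-lactamase cells receive test compound together with a microsome/NADPH activating system (0.5 mg/mL final each) and are incubated 16 h at 37 C before LiveBLAzer fluorescence detection.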

[7] = p53 small molecule agonists, cell-based qHTS assay with rat liver microsomes (AID 1963578)
Procedure, shortened: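 Agonist mode in p53RE-bla reporter cells, with compounds co-incubated 16 h at 37 C alongside 0.5 mg/mL rat liver microsomes and 0.5 mg/mL NADPH (final), followed by a 2 h LiveBLAzer detection step.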

[8] = p53 small molecule agonists, cell-based qHTS assay with human liver microsomes: qHTS cell viability counter screen (AID 1963579); also: nearly all actives have a fitted effect of over 45% in size
Procedure, shortened: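 Metabolically activated exposure: compounds, human liver microsomes and NADPH (0.5 mg/mL final apiece) were added to p53RE-bla cells seeded 5 h earlier, left 16 h at 37 C, and then assessed for viability by CellTiter-Glo luminescence.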

[9] = p53 small molecule agonists, cell-based qHTS assay with rat liver microsomes: qHTS cell viability counter screen (AID 1963580); also: nearly all actives have a fitted effect of over 45% in size
Procedure, shortened: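 In HCT-116 cells carrying a p53 response element-bla reporter, compounds were metabolically activated in situ by rat liver microsomes with NADPH over 16 h. Cell ATP content then served as the cytotoxicity measure.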

[10] = target: 5-hydroxytryptamine receptor 2A (Homo sapiens) (UniProt P28223); experiment: 5-hydroxytryptamine receptor 2A (HTR2A) small molecule antagonists, cell-based qHTS assay (AID 1963586); also: nearly all actives have a fitted effect of over 45% in size
5-hydroxytryptamine receptor 2A (Homo sapiens), sequence (P28223 whole entry, looked up): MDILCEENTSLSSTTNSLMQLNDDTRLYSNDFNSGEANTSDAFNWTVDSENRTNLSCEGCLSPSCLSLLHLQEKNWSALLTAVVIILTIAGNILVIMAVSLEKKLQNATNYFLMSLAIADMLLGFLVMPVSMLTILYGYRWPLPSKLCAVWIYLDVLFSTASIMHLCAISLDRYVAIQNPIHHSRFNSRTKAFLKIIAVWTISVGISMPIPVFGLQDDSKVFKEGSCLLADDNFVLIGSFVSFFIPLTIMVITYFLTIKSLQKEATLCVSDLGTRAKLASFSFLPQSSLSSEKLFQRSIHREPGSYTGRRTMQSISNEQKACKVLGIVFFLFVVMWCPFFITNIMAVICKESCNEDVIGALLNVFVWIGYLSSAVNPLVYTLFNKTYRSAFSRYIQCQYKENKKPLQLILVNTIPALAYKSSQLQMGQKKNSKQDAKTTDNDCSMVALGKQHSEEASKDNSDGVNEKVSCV
Procedure, shortened: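 Antagonist-mode intracellular calcium assay: DOI (4 nM) added after 5 min compound pre-incubation at room temperature to dye-loaded HTR2A-CHO cells. Fluorescence followed for 3 min, sampled every second.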

[11] = target: 5-hydroxytryptamine receptor 2A (Homo sapiens) (UniProt P28223); experiment: 5-hydroxytryptamine receptor 2A (HTR2A) small molecule agonists, cell-based qHTS assay (AID 1963587); also: nearly all actives have a fitted effect of over 30% in size
Procedure, shortened: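 HTR2A-CHO cells, plated 18 h at 37 C/5% CO2, dye-loaded 1 h at 37 C; compounds in DMSO added by pin tool (agonist mode). Intracellular calcium flux read as kinetic fluorescence on FDSS over 2 min at 1 s intervals.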

[12] = target: Muscarinic acetylcholine receptor M1 (Homo sapiens) (UniProt P11229); experiment: Cholinergic receptor muscarinic 1 (CHRM1) small molecule antagonists, cell-based qHTS assay (AID 1963588); also: nearly all actives have a fitted effect of over 40% in size
Muscarinic acetylcholine receptor M1 (Homo sapiens), sequence (P11229 whole entry, looked up): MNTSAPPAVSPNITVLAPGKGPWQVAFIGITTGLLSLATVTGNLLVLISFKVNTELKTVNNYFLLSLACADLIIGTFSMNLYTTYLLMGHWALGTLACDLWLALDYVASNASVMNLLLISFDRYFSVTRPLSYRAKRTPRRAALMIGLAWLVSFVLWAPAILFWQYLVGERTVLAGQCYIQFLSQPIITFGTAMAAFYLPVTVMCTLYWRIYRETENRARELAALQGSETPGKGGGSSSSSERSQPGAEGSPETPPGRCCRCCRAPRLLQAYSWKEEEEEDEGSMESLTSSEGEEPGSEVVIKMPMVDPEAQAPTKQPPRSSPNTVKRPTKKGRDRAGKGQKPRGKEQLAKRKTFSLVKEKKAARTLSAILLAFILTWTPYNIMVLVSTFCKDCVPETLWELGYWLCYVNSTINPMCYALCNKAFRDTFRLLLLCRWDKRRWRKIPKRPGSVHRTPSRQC
Procedure, shortened: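 CHRM1-CHO calcium-flux assay, antagonist mode. Cells were seeded 18 h, dye-loaded 1 h at 37 C and given compound for 5 min at RT, then acetylcholine was added at 50nM. FDSS fluorescence was read 3 min; 15 concentrations, three runs.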

[13] = target: Muscarinic acetylcholine receptor M1 (Homo sapiens) (UniProt P11229); experiment: Cholinergic receptor muscarinic 1 (CHRM1) small molecule agonists, cell-based qHTS assay (AID 1963589); also: nearly all actives have a fitted effect of over 35% in size
Procedure, shortened: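 Human M1 in stable CHO line; 18 h plating, 1 h dye load 37 C; cpd added (agonist mode); Ca2+ fluorescence kinetic read, 1 s intervals; 15 conc, 3 runs.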

[14] = target: Beta-2 adrenergic receptor (Homo sapiens) (UniProt P07550); experiment: Adrenergic beta2 receptor (ADRB2) small molecule antagonists, cell-based qHTS assay (AID 1963592); also: series mostly up to about 92 µM; nearly all actives have a fitted effect of over 50% in size
Beta-2 adrenergic receptor (Homo sapiens), sequence (P07550 whole entry, looked up): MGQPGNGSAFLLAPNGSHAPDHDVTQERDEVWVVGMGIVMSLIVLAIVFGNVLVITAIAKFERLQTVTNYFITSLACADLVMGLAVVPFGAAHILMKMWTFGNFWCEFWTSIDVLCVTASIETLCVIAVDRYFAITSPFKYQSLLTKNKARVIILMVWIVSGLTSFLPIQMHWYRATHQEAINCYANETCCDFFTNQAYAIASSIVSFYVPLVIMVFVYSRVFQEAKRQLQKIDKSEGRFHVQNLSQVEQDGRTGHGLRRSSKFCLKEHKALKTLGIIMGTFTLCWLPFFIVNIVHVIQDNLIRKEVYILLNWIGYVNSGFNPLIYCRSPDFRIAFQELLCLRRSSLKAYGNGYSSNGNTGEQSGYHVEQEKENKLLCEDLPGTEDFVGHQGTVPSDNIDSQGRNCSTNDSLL
Procedure, shortened: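 Cells (CHO, stable ADRB2 overexpression) incubated 18-20hr at 37C; compounds added from DMSO; agonist mix (1nM isoproterenol, 100uM IBMX, 25uM Ro-20-1724) added; 0.5hr RT; d2-cAMP and anti-cAMP-cryptate added; 1hr RT; 665/615 nm read.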

[15] = target: Beta-2 adrenergic receptor (Homo sapiens) (UniProt P07550); experiment: Adrenergic beta2 receptor (ADRB2) small molecule agonists, cell-based qHTS assay (AID 1963593);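 also: CHO cells stably overexpressing human ADRB2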
Procedure, shortened: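 CHO cells stably over-expressing ADRB2 were plated overnight at 37C, then dosed with compounds plus a stimulation mix containing 100uM IBMX and 25uM Ro-20-1724 for 0.5hr at room temperature. cAMP was measured by HTRF competition, 1hr.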

[16] = target: D(2) dopamine receptor (Homo sapiens) (UniProt P14416); experiment: Dopamine D2 receptor (DRD2) small molecule antagonists, cell-based qHTS assay (AID 1963595; active = well fitted inhibition curve with a large enough effect in the signal ratio in the repeat runs, with a control signal flat; the % refers to the signal ratio)
D(2) dopamine receptor (Homo sapiens), sequence (P14416 whole entry, looked up): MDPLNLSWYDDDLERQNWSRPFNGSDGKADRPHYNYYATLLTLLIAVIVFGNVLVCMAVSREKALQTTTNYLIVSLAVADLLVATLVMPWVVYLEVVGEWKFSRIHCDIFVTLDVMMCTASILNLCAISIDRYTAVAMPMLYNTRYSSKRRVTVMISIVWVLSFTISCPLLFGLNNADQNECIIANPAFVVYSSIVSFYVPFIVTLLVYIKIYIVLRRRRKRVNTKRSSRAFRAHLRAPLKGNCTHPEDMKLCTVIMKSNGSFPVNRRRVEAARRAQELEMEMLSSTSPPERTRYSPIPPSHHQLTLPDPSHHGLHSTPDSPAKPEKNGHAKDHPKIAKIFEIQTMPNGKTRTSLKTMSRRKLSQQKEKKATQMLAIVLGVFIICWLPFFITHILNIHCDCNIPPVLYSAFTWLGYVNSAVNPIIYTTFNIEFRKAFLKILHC
Procedure, shortened: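 Stable D2 receptor HEK293 line, 24 h after seeding. Compound preincubated 10 min, then quinpirole (12 nM) with forskolin analogue NKH477 (200 nM), 30 min, room temperature. Detection by time-resolved FRET of cAMP.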

[17] = cAMP Responsive Elements (CRE) small molecule agonists, cell-based qHTS assay (AID 1963590)
Procedure, shortened: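 HEK 293T CRE-bla, 2,000 cells/well, 18 h preincubation 37 C/5% CO2; cpds (DMSO) pinned, 3 h; LiveBLAzer B/G FRET substrate, 2 h RT.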

[18] = cAMP Responsive Elements (CRE) small molecule antagonists, cell-based qHTS assay (AID 1963591; active = well fitted inhibition curve with a large enough effect in the signal ratio in the repeat runs, not every such curve was filed as active; the % refers to the signal ratio)
Procedure, shortened: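 Beta-lactamase reporter read by FRET substrate (LiveBLAzer B/G) after 2 h at room temperature. CRE-bla HEK293T cells had received compound plus 0.25 uM (final) NKH477 for 3 h at 37 °C.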

[19] = target: D(2) dopamine receptor (Homo sapiens) (UniProt P14416); experiment: Dopamine D2 receptor (DRD2) small molecule agonists, cell-based qHTS assay (AID 1963594); also: nearly all actives have a fitted effect of over 35% in size
Procedure, shortened: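 HEK293 cells stably expressing DRD2 were cultured 24 h at 37 C, then given Ro20-1724 (0.1 mM final) and compounds for 10 min at room temperature. NKH477 (200nM) was then added for 30 min. cAMP was read by HTRF.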

[20] = p53 small molecule agonists, cell-based qHTS assay (AID 1963582; active = well fitted activation curve with a large enough effect in the signal ratio in the repeat runs, not every such curve was filed as active; the % refers to the signal ratio)
Procedure, shortened: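 Reporter line: p53RE-bla. Pre-incubation 5 h, 37 C, 5% CO2; compound (DMSO, pin tool) 16 h, 37 C; B/G FRET substrate 2 h RT; fluorescence intensity read.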
% is scaled to controls: 0 for no effect and ±100 for the full control effect.

O=C(O)Cc1sc(-c2ccccc2)nc1-c1ccc(Cl)cc1
inactive: Potency [1] | Potency [2] | Potency [3] | outcome [4] | outcome [5] | Potency [6] | Potency [7] | Potency [8] | Potency [9] | Potency [10] | Potency [11] | Potency [12] | Potency [13] | Potency [14] | Potency [15] | Potency [16]

O=C(O)c1ccncc1
inactive: Potency [1] | Potency [2] | Potency [3] | outcome [4] | outcome [5] | Potency [6] | Potency [7] | Potency [8] | Potency [9] | Potency [10] | Potency [11] | Potency [12] | Potency [13] | Potency [17] | Potency [18] | Potency [14] | Potency [19] | Potency [16]

C[C@H]1NCc2cc(-c3ccc4c(=O)c(C(=O)O)cn(C5CC5)c4c3OC(F)F)ccc21
inactive: activity change, negative = cytotoxicity [1] 4.74% [at 19 µM] | activity, positive = activation [2] -0.2% [at 19 µM] | activity change [3] -2.08% [at 11.8 µM, hits give high values] | activation [4] -1.09% [at 15.8 µM] | activation [5] -0.804% [at 11.8 µM] | activation [6] -4.26% [at 13.5 µM] | activation [7] 0.634% [at 13.6 µM] | activity change, negative = cytotoxicity [8] -4.1% [at 13.5 µM] | activity change, negative = cytotoxicity [9] 2.66% [at 13.5 µM] | activity, negative = inhibition [10] 1.4% [at 12.7 µM] | activation [11] -1.89% [at 15.9 µM] | activity, negative = inhibition [12] 19.5% [at 12.6 µM] | activation [13] -0.122% [at 15.8 µM] | activation [17] -1.76% [at 19 µM] | activity change, negative = inhibition [14] 10.3% [at 19 µM] | activation [19] -2.66% [at 19 µM] | activity change, negative = inhibition [16] -0.31% [at 18.9 µM]

CN1CCN(c2c(F)cc3c(=O)c(C(=O)O)cn4c3c2SCC4)CC1
inactive: Potency [1] | Potency [2] | Potency [3] | outcome [4] | outcome [5] | Potency [6] | Potency [7] | Potency [8] | Potency [9] | Potency [10] | Potency [11] | Potency [13] | Potency [14] | Potency [15] | Potency [16]

NC(=O)CC[C@@H]1NC(=O)[C@H](Cc2ccccc2)NC(=O)[C@H](Cc2ccc(O)cc2)NC(=O)CCSSC[C@@H](C(=O)N2CCC[C@H]2C(=O)N[C@@H](CCCN=C(N)N)C(=O)NCC(N)=O)NC(=O)[C@H](CC(N)=O)NC1=O
inactive: Potency [1] | Potency [2] | Potency [3] | outcome [4] | outcome [5] | Potency [6] | Potency [7] | Potency [8] | Potency [9] | Potency [20] | Potency [17] | Potency [14] | Potency [15] | Potency [19]

O=C(O)Cn1c(C(=O)Nc2nc(-c3ccccc3Cl)cs2)cc2ccccc21
inactive: Potency [1] | outcome [4] | outcome [5] | Potency [6] | Potency [7] | Potency [8] | Potency [9] | Potency [10] | Potency [11] | Potency [12] | Potency [13] | Potency [14] | Potency [16]
active: Potency [2] 15 µM | Potency [3] 3.38 µM

O=C(NS(=O)(=O)/C=C/c1ccccc1)c1ccc(F)cc1Cl
inactive: Potency [1] | Potency [3] | outcome [4] | outcome [5] | Potency [6] | Potency [7] | Potency [8] | Potency [9] | Potency [10] | Potency [11] | Potency [13] | Potency [14] | Potency [15] | Potency [19] | Potency [16]
active: Potency [2] 27.3 µM

Cc1cc(S(=O)(=O)O)ccc1N=Nc1c(O)ccc2ccccc12
inactive: Potency [2] | Potency [3] | outcome [4] | outcome [5] | Potency [6] | Potency [7] | Potency [8] | Potency [9] | Potency [10] | Potency [11] | Potency [12] | Potency [13] | Potency [17] | Potency [19] | Potency [16]
active: Potency [1] 43.3 µM

From PubChem BioAssay (Tox21)
